Dicer processing – inhibitors of Dicer pre-microRNA processing, primary screen, biochemical, cat-ELCCA, chemiluminescence; z-score at 25 µM; hit rate 6% among 47,000; cat-ELCCA pre-miR-21 Dicer processing; stronger effect = higher value; AID 1347074, 2019; in the data active = z-score above about 3, passing the limit was not always enough;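 also: plate controls were vehicle for no effect and no enzyme for full effect; higher signal means more uncleaved substrate so more Dicer inhibition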
An asterisk follows results filed as active. The entries come from a sample that favours hits as a whole.

SMILES	Dicer processing
Cc1cc(=O)n2c(n1)NC(=NCc1ccccc1)NC2c1ccccc1 (centres undefined)	1.7
Cc1cc(NCc2ccc3c(c2)OCO3)ccc1Br	3.8*
CCOc1ccc2ccccc2c1C(=O)N[C@@H]1C(=O)N2[C@@H]1SC(C)(C)[C@@H]2C(=O)O	34
FC(F)(F)c1cnc(SCc2c(Cl)cccc2Cl)c(Cl)c1	0.05
Cc1nc(-c2ccc(S(=O)(=O)N3CCN(Cc4ccccc4)CC3)s2)cs1	-0.22
Clc1ccc(Nc2ccc(-n3ccnc3)nn2)cc1	-1.4
O=[N+]([O-])c1c(Sc2ccccc2)sc(Sc2ccccc2)c1[N+](=O)[O-]	-1.9
Cc1ccc(NNC(=O)CCc2ccccc2)cc1C	3.5*
CC(C)Sc1nc(N2CCCC2)c2c(c1C#N)CC(C)(C)OC2	-0.59
Cc1cc(C)cc(Oc2c(C(F)(F)F)oc3c(CN4CCN(C)CC4)c(O)ccc3c2=O)c1	-0.65
Cn1nccc1NC(=O)/C(C#N)=C/c1ccc(Cl)cc1	-1.1
O=C(NCC1CC1)Nc1sccc1-n1cccc1	-3
COC(=O)C1=C(N)Oc2cc(N(C)C)ccc2C1c1ccccc1OC (centres undefined)	3.2*
O=C(c1nn2c(c1Cl)NC(c1ccccc1)CC2C(F)(F)F)N1CCCCC1 (centres undefined)	5.6*
CC(=O)[C@H]1CCC2C3CC=C4C[C@@H](OS(=O)(=O)O)CC[C@]4(C)C3CC[C@@]21C (some centres undefined)	0.56
O=C1C2C3C=CC(C3)C2C(=O)N1c1ccc(Cc2ccc(N3C(=O)C4C5C=CC(C5)C4C3=O)cc2)cc1 (centres undefined)	0.54
CCN1CCN(c2nc3c(c(=O)n(C)c(=O)n3C)n2Cc2c(Cl)cccc2Cl)CC1	-0.65
C=CCNc1nc(-c2ccc(O)c(OC)c2)cs1	-0.25
CCCCOC(=O)Nc1ccc(N(CC)CC)cc1	2
C/C(=N\NC(=S)Nc1ccc(C(C)C)cc1)c1ccco1	3*
Cc1n[nH]c(C)c1CCCCCOc1ccccc1	0.99
O=C1NC(c2ccccc2O)Nc2sc3c(c21)CCN(Cc1ccccc1)C3 (centres undefined)	-0.65
Cc1ccc2nc(-c3cc(N)ccc3Cl)oc2c1	4*
CC(C)(C)c1ccc(C2C(C(=O)c3ccco3)=C(O)C(=O)N2Cc2cccnc2)cc1 (centres undefined)	1.4
CC(=O)Nc1nc2ccc(NC(=O)c3sc4ccccc4c3Cl)cc2s1	0.3
SMILES	Dicer processing
COc1ccc(-c2nc(-c3ccccc3)no2)cc1OC	-0.64
COc1ccccc1C1CCN(Cc2ccccc2Cl)CC1	-0.23
O=C(NCC1c2ccccc2CCN1C(=O)CN1CCOCC1)C1CCCCC1 (centres undefined)	4.5*
CCCCOc1cccc(C2Nc3ccccc3NC3=C2C(=O)CC(C)(C)C3)c1 (centres undefined)	-1.8
CC1CCC2C(=O)N(c3ccc(N4C(=O)C5CCC(C)CC5C4=O)cc3)C(=O)C2C1 (centres undefined)	2.8
Cc1cccc(C)c1Nc1nc2c(C)cc(C)c(C)c2s1	4.2*
COc1ccc(S(=O)(=O)N(C(=O)C(C)C)c2ccc3oc(=O)sc3c2)cc1OC	0.67
CCOC(=O)CNC(=O)CC(C)(C)C	-2.3
COc1ccc(NC(=O)Nc2cccc(Cl)c2Cl)c(OC)n1	-0.73
Cc1ccc(OC2CCS(=O)(=O)C2)cc1 (centres undefined)	0.65
CCOC(=O)c1c[nH]c2c(C)ccc(Cl)c2c1=O	-1.7
Cn1c(=O)c2c(nc3n(-c4ccc(F)cc4)c(-c4ccc(Cl)cc4)cn23)n(C)c1=O	47
Cc1cc(C)c2nc(Nc3nc(C)cc(C)n3)nc(C)c2c1	3.3*
CCc1n(CC(O)COc2ccc(C)cc2)c2ccccc2[n+]1C (centres undefined)	-0.72
COc1ccc(C(c2c[nH]c3ccccc23)c2c[nH]c3ccccc23)cc1OC	-0.04
COc1ccc(C2C(C#N)=C(N)Oc3n[nH]c(C)c32)cc1OC (centres undefined)	-5.5
NS(=O)(=O)c1ccc(NC(=O)C2CC=CCC2C(=O)N2CCOCC2)cc1 (centres undefined)	0.24
O=C(CCc1nc2ccccc2[nH]c1=O)OCc1ccc(Br)cc1	1.6
CC(C)(C)NC(=O)CSc1ncccn1	14
Cc1c(S(=O)(=O)c2ccc(Cl)cc2)csc1S(=O)(=O)N1CCCC1	3*
CC(=NC(=S)c1ccc(Cl)cc1)N(C)C	0.12
Cc1cccc(C)c1NC(=O)C(C)N (centres undefined)	0.84
O=S(=O)(c1ccccc1)N1CCSC1c1ccc(Cl)cc1 (centres undefined)	-1
COCCCNC1=C(C#N)C(=O)NC(c2ccc(O)c(OC)c2)S1 (centres undefined)	1.3
S=c1[nH]c(=S)c2cnn(-c3ccccc3)c2[nH]1	2.8
SMILES	Dicer processing
Cc1cc(=O)oc2cc(OS(=O)(=O)c3cc(C(F)(F)F)cc(C(F)(F)F)c3)c(Cl)cc12	4.2*
CC(=O)Nc1ccc(S(=O)(=O)Nc2ccccc2N2CCOCC2)cc1Cl	2.2
N#Cc1cnc(SCc2ccc(Cl)cc2)nc1N	0.28
Cc1ccc(NC(=S)Nc2ccccn2)c(C)c1	-0.63
O=C(NOC(=O)c1cccs1)c1ccccc1	0.65
O=C(Nc1ccc(-c2nc3ncccc3o2)cc1)c1ccc([N+](=O)[O-])o1	0.38
Cc1ccc(C(=O)NC(Nc2cc(C)on2)(C(F)(F)F)C(F)(F)F)cc1	0.37
Cn1c(=O)n(CCCOc2ccc(Cl)cc2)c2ccccc21	-0.48
O=C1c2ccccc2S(=O)(=O)N1CC(O)Cn1ccc2ccccc21 (centres undefined)	-0.76
COC(=O)CC1Oc2ccc(Cl)cc2-n2cc(-c3ccc(F)cc3)nc21 (centres undefined)	-1.1
COc1ccc(C2Oc3ccccc3C3CC(c4ccccc4O)=NN32)cc1O (centres undefined)	1.6
CCOc1ccc(C(C2=C(O)CC(C)(C)CC2=O)C2C(=O)CC(C)(C)CC2=O)cc1 (centres undefined)	0.68
O=C1CCCCC(=O)N(c2ccccc2)c2ccccc21	-0.23
CC1C(=O)C(C)C(c2ccco2)NC1c1ccco1 (centres undefined)	-0.05
CN(C1CCCCC1)S(=O)(=O)c1ccc2ccccc2c1	7.9
COc1cc(-c2ccc(N=Nc3ccc4c(S(=O)(=O)O)cc(S(=O)(=O)O)c(N)c4c3O)c(OC)c2)ccc1N=Nc1ccc2c(S(=O)(=O)O)cc(S(=O)(=O)O)c(N)c2c1O	18
COc1ccc(/C=C/c2nc(-c3cccnc3)no2)cc1OC	0.91
COC(=O)C1(C(F)(F)F)N=C(c2ccccc2)OC(N2CCCCC2)=N1 (centres undefined)	-1.7
O=S1(=O)/N=C(/O)c2ccccc2Sc2ccccc21	3.5*
COc1ccc(C2CC(C(F)(F)F)n3ncc(C(=O)O)c3N2)cc1OC (centres undefined)	0.76
Cc1ccc(S(=O)(=O)Oc2cc(C)ccc2C)cc1	-0.61
COc1cc(C(=O)NS(=O)(=O)c2ccccc2C)ccc1Cc1cn(C)c2ccc(NC(=O)OC3CCCC3)cc12	4.3*
COc1ccc(C2C3=C(CC(C)(C)CC3=O)Nc3nc(SCc4ccc(Cl)cc4)[nH]c(=O)c32)cc1 (centres undefined)	2.6
CC(C)CNc1nc(Oc2ccc(=O)n(-c3ccccc3)n2)nc(N2CCOCC2)n1	3.6*
N/C(COc1cccc(Cl)c1)=N\OC(=O)CCn1cc(C(F)(F)F)ccc1=O	-0.72
C=CCOC(=O)Oc1ccc2c(=O)c(Oc3ccc(CC)cc3)coc2c1	1.3
Cc1ccc(C(=O)CC2(O)C(=O)N(CCc3ccccc3)c3ccc(Br)cc32)o1 (centres undefined)	2.5
CCOc1cc(C)c(Cl)cc1S(=O)(=O)n1ccnc1CC	0.5
Oc1ccc(Cl)cc1C1=Nc2ccccc2N=C(c2ccco2)C1	3*
